Compounds with a hit are over-represented: about 3.4% of the library has one in this group of screens.
TRPM1 prom inh – reduces MITF-dependent TRPM1 promoter luciferase signal. inhibition, % at 12.5 µM. 330,000 tested, 0.83% active. SK-MEL-5 TRPM1 promoter luciferase, 24 h;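 active = mean inhibition across replicates of 60% or more, whatever share of single replicates reaches that level; inconclusive = some that reach 60%, reason not given; inactive = mean inhibition across replicates below 60%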
TROY NFkB inh – inhibitors of TROY-dependent NF-kB signaling; inhibition, % at 10 µM; Q293 LMP1-TROYcd NF-kB luciferase reporter, 4 h; AID 1347056; 360,000 tested, 0.98% active;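 active = compounds whose plate-normalised and pattern-corrected inhibition of the luciferase reporter signal at the single screening dose is 50% or more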
HIF-2a block – inhibitors of HIF-2a | 786-0 RCC cells HIF-2a reporter, luciferase luminescence, overnight | inhibition, % at 18.8 µM | 360,000 tested, 0.72% active | AID 624352;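 active = inhibition of the luminescence signal of 40% or more relative to plate controls, in a single-dose primary screen at 18.75 µM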
TWEAK Fn14 block – blocks TWEAK-Fn14 interaction in a reporter cell assay. TWEAK-stimulated Fn14 reporter cells, luciferase luminescence, 8 h. inhibition, % at 10 µM. 360,000 tested, 2% active. AID 1159606; in the data active = inhibition above about 50%
Shn3 3UTR inh – Schnurri-3 reporter inhibition in Clone20 osteoblasts. inhibition, % at 12.5 µM. Clone20 osteoblast Shn3 3'UTR firefly luciferase, 24 h. AID 588674. 360,000 tested, 0.52% active;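 active = mean inhibition of at least 75% with every replicate also reaching 75%; inconclusive = mean inhibition at least 75% but some replicate below; inactive = mean inhibition below 75%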
EBV LMP1 NFkB – inhibitors of Epstein-Barr LMP1-induced NF-kappaB reporter | LMP1-induced NF-kappaB luciferase reporter cells, luminescence | inhibition, % at 12.5 µM | 350,000 tested, 0.69% active | AID 504558; in the data active = inhibition above about 41%; inconclusive = no clear call, values can overlap the other calls
Of the large screens only hits and unclear results are named; the others gave an inactive call; ! = not confirmed by another sample.

COCC(C)n1c(C)cc(C(=O)COC(=O)c2cccn2C)c1C (stereo unspecified)	TROY NFkB inh 81.8, TWEAK Fn14 block 93.5, EBV LMP1 NFkB inconclusive
Cc1ccc(NC(=S)Nc2cccc3ccccc23)cc1	TROY NFkB inh 66.0
CCOC(=O)C1=C[C@@H](C(C)C)N(S(=O)(=O)c2ccc(C)cc2)[C@H]1c1ccccc1F	none (no result: TRPM1 prom inh, EBV LMP1 NFkB)
Cc1nn(-c2nc3ccccc3[nH]2)c(N)c1-c1ccccc1	TWEAK Fn14 block 68
Cc1cc(N2CCCC2)ccc1NC(=O)CN1C(=O)NC2(CCCCC2)C1=O	none
O=C(N/N=C/c1ccccn1)c1[nH]c2ccc([N+](=O)[O-])cc2c1-c1ccccc1	TROY NFkB inh 54
CC(C)Nc1nc(NCc2ccccc2)c2sccc2n1	TROY NFkB inh 57.1 (no result: TRPM1 prom inh, EBV LMP1 NFkB)
O=C(Nc1ccccc1)N1CCNCC1	TROY NFkB inh 90.5
CCOc1cc(/C=C/C(=O)Nc2ccc(C(=O)NCCN(CC)CC)cc2)ccc1OCC(C)C	TRPM1 prom inh 83.2
COCCOC(=O)c1[nH]c2c(c1C)C(=O)CC(c1cc(OC)c(OC)c(OC)c1)C2 (stereo unspecified)	none
CC(C)C(=O)Nc1ccc(-c2nc3ncccc3o2)cc1	none
C[C@H]1CN=C(Nc2ccccc2)N1CCc1ccccc1	none
CCc1cccc(NC(=O)CN(c2ccc(C)cc2)S(=O)(=O)c2c(C)noc2C)c1	none
Cc1snc(S(=O)(=O)/C(C#N)=N\Nc2ccccc2)c1C#N	none
Nc1nc2c(ncn2-c2ccccc2)c(=O)[nH]1	none
CC(C)n1cc(/C=N/Nc2ccc(C(=O)O)cc2)c2ccccc21	TROY NFkB inh 61.7, TWEAK Fn14 block 81.2
C#CCOCCOCCOCCNc1nc(N2CCN(C(=O)CCCCCCCCCCNC(=O)[C@@H](CCSC)n3cc(CCO)nn3)CC2)nc(N2CCN(C(=O)CCCCCCCCCCNC(=O)[C@@H]([C@H](C)O)n3cc(C)nn3)CC2)n1	none
COc1cc(OC)c(NC2=CC(=O)C(=O)c3ccccc32)cc1Cl	TRPM1 prom inh 99.3
CC(C)C[C@H]1CN(CCCC[C@H]2CNC(=O)C(=O)N2CCc2ccccc2)C(=O)C(=O)N1CCc1ccc(O)cc1	none (no result: TRPM1 prom inh, Shn3 3UTR inh, EBV LMP1 NFkB)
Cc1cccc(NC(=S)Nc2cccc3ccccc23)c1	none
O=C(NCc1ccco1)C1CCN(C(=O)c2cc3sccc3n2Cc2ccc(Cl)cc2)CC1	TWEAK Fn14 block 50.4
N#Cc1cc(-c2ccccc2)nc(NN)n1	none
Cc1ccc(-n2ncc3c(N4CCN(c5ccccc5)CC4)ncnc32)c(C)c1	TROY NFkB inh 50.2, TWEAK Fn14 block 87.4
O=C(COc1ccccc1)N=C1SC2CS(=O)(=O)CC2N1c1ccc(F)cc1F (stereo unspecified)	none
COc1ccc(Oc2nc3c(c(=O)n(C)c(=O)n3C)n2C)cc1	none
CC(NC(=O)N1CCOCC1)c1ccccc1 (stereo unspecified)	none
COc1ccc(CC(=O)Nc2nc(-c3ccccc3)c(C(C)=O)s2)cc1OC	TWEAK Fn14 block 57
CCc1noc(C)c1C(=O)OCC(=O)Nc1nc(-c2ccc(F)c(F)c2)cs1	TROY NFkB inh 53.5
CCCOc1ccc(C(=O)c2ccccc2C(=O)OC2CCOC2=O)cc1OCCC (stereo unspecified)	none
Cc1cc(C(=O)COC(=O)c2ccncc2)c(C)n1Cc1ccco1	TWEAK Fn14 block 59.5
COc1ccc(Nc2nnc(SCC(=O)/C=C3/N(C)c4ccccc4C3(C)C)s2)cc1	TWEAK Fn14 block 71
O=C(Nc1ccc([N+](=O)[O-])cc1)OC1CCS(=O)(=O)C1 (stereo unspecified)	none (no result: TRPM1 prom inh, Shn3 3UTR inh, EBV LMP1 NFkB)
COC(=O)c1ccc(COc2cccn3c(N(C)C(=O)CCC4CCCC4)c(C)nc23)cc1	TWEAK Fn14 block 51.7 (no result: TRPM1 prom inh, EBV LMP1 NFkB)
CCOC(=O)c1sc(NC(=O)CCCCCN2C(=O)c3cccc4cccc(c34)C2=O)nc1C	TRPM1 prom inh 66.9
Cc1cc(=O)[nH]c(SCC(=O)Nc2c(C)n(C)n(-c3ccccc3)c2=O)n1	none
COc1cc(/C=C/C(=O)Nc2ccc(OC)c(S(=O)(=O)N3CCOCC3)c2)ccc1OC(F)F	TROY NFkB inh 57
Oc1ccc(-c2cnns2)c(O)c1	TWEAK Fn14 block 63.0
COCC(=O)N1CCC(Oc2ccc(C(=O)N[C@H](C(=O)OC)C(C)C)cc2)CC1	none
CC(C)C(=O)N1CCC1(C)C(=O)NCc1cc(Cl)ccc1F (stereo unspecified)	none (no result: TRPM1 prom inh, EBV LMP1 NFkB)
COc1ccc(/C=N/Nc2nc3ccccc3s2)cc1O	TROY NFkB inh 60, TWEAK Fn14 block 74
Cc1ccc(N=Cc2ccc(N(C)C)cc2)cc1	none
CC(=O)Nc1cn(-c2ccccc2)nc1-c1ccccc1	none
Cc1ccc(-c2nc3cc(NC(=O)C(C)C)ccc3o2)cc1	TROY NFkB inh 52.9, TWEAK Fn14 block 61.4
OC(c1ccccc1)c1ncc(-c2ccccc2F)[nH]1 (stereo unspecified)	none (no result: TRPM1 prom inh, EBV LMP1 NFkB)
CCc1ccc(C(=O)COC(=O)c2cccc(N3C(=O)c4c(C)nc5ccccc5c4C3=O)c2)cc1	EBV LMP1 NFkB 45
CCOc1ccc(C(=O)N2CCCC2)cc1	none
CC(=O)c1ccc(-c2nc3c4ccccc4ccn3c2C(C)=O)o1	EBV LMP1 NFkB 77
Oc1ccc(C[C@H]2CNC(=S)N2CC2CCCN2C[C@H](Cc2ccccc2)N2C[C@H](Cc3ccc(O)cc3)N(CCc3ccccc3)C2=S)cc1 (stereo partly specified)	TWEAK Fn14 block 58
CC(Sc1nnc(-c2ccncc2)n1-c1ccc(F)cc1)C(=O)NC1CC1 (stereo unspecified)	none
CC(C)(C)C(=O)Nc1nnc(SCC(=O)Nc2ccc3c(c2)OCO3)s1	EBV LMP1 NFkB 46.3
Cc1cc2ncn(CCOc3ccccc3C#N)c2cc1C	TWEAK Fn14 block 54.5 (no result: TROY NFkB inh)
Cc1nn(CCc2nn[nH]n2)c2nc(-c3ccc(Br)cc3)cc(C(F)(F)F)c12	TROY NFkB inh 53
CC(C)NC(=O)C1(C)CN(S(C)(=O)=O)CC(=O)N1CCc1ccccc1 (stereo unspecified)	none (no result: TRPM1 prom inh, TROY NFkB inh, TWEAK Fn14 block, Shn3 3UTR inh, EBV LMP1 NFkB)
Cc1c(C(=O)OCc2ccccc2)[nH]c2c1C(=O)CC(c1ccco1)C2 (stereo unspecified)	Shn3 3UTR inh 86
O=C1c2ccccc2-c2onc3ccc(NCc4ccco4)c1c23	none
O=c1[nH]c2ccc(NS(=O)(=O)c3ccc([N+](=O)[O-])cc3)cc2[nH]1	none
Cc1ccc(-c2csc3nc4c5ccccc5c(NCCCN(C)C)nn4c(=O)c23)cc1	TRPM1 prom inh 84.9

Bioassay records: PubChem BioAssay, several laboratories
